Assay results taken from ChEMBL document CHEMBL2218924, “A broad activity screen in support of a chemogenomic map for kinase signalling research and drug discovery” (Biochem J, 2013).

Tests used:
[1] = target: Ribosomal protein S6 kinase alpha-4 (Homo sapiens) (UniProt O75676); details: at 1 µM
[2] = target: Ribosomal protein S6 kinase alpha-4 (Homo sapiens) (UniProt O75676); details: at 10 µM
[3] = target: SRSF protein kinase 3 (Homo sapiens) (UniProt Q9UPE1); details: at 1 µM
[4] = target: SRSF protein kinase 3 (Homo sapiens) (UniProt Q9UPE1); details: at 10 µM
[5] = target: T1, Serine/threonine-protein kinase 4 (Homo sapiens) (UniProt Q13043); details: at 1 µM
T1 sequence (whole entry): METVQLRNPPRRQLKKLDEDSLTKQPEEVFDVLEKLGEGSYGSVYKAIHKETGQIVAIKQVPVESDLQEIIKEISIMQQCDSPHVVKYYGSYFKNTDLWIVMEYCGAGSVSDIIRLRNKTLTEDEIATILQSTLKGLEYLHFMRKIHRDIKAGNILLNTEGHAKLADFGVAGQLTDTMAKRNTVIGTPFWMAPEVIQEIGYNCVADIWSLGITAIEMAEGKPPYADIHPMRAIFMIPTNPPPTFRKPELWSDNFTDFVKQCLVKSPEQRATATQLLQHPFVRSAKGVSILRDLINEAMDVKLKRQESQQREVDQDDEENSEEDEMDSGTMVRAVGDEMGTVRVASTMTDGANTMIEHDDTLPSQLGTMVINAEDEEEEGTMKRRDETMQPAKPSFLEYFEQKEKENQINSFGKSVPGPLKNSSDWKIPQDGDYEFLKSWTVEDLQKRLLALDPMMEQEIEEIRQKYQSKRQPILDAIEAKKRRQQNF

[6] = target: T2, Serine/threonine-protein kinase 3 (Homo sapiens) (UniProt Q13188); details: at 1 µM
T2 sequence (whole entry): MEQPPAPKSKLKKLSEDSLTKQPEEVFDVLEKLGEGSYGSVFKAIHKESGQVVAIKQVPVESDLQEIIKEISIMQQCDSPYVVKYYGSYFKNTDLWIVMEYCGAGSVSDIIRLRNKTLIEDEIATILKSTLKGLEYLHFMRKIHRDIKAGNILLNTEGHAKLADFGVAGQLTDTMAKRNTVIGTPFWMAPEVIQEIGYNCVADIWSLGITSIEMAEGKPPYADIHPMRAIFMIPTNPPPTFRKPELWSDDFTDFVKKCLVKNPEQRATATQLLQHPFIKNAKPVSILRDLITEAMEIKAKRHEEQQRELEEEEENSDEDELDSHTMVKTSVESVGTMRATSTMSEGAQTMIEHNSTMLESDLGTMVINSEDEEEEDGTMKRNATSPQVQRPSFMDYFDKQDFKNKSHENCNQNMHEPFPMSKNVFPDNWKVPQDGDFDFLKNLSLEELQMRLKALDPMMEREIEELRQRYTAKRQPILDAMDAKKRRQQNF

[7] = target: T2, Serine/threonine-protein kinase 3 (Homo sapiens); details: at 10 µM
[8] = target: Serine/threonine-protein kinase 24 (Homo sapiens) (UniProt Q9Y6E0); details: at 1 µM
Chain of Serine/threonine-protein kinase 24 (Homo sapiens) (Q9Y6E0 whole entry, looked up): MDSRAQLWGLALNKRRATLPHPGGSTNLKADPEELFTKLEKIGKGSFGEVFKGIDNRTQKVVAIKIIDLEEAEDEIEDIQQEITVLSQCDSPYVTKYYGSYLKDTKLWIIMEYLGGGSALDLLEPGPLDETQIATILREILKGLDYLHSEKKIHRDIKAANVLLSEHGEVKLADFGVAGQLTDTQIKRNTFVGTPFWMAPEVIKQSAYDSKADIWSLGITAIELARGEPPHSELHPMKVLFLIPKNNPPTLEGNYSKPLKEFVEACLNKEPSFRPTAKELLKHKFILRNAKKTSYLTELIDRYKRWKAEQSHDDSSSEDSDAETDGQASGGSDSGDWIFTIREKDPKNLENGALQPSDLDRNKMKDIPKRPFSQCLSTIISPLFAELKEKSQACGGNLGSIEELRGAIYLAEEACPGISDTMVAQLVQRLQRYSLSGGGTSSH

[9] = target: Serine/threonine-protein kinase 24 (Homo sapiens) (UniProt Q9Y6E0); details: at 10 µM
[10] = target: T3, Tyrosine-protein kinase Mer (Homo sapiens) (UniProt Q12866); details: at 1 µM
T3 sequence (whole entry): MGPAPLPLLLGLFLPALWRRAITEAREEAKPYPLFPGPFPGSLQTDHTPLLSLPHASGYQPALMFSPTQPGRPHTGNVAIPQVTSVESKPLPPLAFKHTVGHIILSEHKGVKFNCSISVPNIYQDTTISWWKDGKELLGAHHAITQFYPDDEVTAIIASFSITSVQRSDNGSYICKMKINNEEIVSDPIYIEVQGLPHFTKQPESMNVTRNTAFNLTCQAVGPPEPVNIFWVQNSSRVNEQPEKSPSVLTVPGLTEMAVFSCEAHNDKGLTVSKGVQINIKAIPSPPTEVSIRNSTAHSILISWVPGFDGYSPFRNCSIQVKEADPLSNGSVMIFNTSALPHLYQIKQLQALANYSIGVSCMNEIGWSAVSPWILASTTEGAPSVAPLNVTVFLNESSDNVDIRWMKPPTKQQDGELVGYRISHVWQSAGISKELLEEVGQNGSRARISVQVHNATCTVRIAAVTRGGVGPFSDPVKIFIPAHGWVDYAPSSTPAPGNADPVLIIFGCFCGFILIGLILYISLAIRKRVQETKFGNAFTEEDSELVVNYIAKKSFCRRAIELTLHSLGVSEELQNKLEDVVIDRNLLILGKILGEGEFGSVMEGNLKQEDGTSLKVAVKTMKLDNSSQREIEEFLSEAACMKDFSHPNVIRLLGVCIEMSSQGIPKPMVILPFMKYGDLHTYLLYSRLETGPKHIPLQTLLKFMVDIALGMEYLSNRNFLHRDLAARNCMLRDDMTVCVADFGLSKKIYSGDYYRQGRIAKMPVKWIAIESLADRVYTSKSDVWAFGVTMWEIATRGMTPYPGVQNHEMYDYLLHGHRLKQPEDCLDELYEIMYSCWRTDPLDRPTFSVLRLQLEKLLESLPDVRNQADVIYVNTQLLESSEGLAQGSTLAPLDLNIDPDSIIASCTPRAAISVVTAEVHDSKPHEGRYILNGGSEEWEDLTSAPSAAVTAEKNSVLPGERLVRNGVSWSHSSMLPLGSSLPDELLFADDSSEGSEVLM

[11] = target: T3, Tyrosine-protein kinase Mer (Homo sapiens); details: at 10 µM
[12] = target: Hepatocyte growth factor receptor (Homo sapiens) (UniProt P08581); details: at 1 µM
Chain of Hepatocyte growth factor receptor (Homo sapiens) (P08581 whole entry): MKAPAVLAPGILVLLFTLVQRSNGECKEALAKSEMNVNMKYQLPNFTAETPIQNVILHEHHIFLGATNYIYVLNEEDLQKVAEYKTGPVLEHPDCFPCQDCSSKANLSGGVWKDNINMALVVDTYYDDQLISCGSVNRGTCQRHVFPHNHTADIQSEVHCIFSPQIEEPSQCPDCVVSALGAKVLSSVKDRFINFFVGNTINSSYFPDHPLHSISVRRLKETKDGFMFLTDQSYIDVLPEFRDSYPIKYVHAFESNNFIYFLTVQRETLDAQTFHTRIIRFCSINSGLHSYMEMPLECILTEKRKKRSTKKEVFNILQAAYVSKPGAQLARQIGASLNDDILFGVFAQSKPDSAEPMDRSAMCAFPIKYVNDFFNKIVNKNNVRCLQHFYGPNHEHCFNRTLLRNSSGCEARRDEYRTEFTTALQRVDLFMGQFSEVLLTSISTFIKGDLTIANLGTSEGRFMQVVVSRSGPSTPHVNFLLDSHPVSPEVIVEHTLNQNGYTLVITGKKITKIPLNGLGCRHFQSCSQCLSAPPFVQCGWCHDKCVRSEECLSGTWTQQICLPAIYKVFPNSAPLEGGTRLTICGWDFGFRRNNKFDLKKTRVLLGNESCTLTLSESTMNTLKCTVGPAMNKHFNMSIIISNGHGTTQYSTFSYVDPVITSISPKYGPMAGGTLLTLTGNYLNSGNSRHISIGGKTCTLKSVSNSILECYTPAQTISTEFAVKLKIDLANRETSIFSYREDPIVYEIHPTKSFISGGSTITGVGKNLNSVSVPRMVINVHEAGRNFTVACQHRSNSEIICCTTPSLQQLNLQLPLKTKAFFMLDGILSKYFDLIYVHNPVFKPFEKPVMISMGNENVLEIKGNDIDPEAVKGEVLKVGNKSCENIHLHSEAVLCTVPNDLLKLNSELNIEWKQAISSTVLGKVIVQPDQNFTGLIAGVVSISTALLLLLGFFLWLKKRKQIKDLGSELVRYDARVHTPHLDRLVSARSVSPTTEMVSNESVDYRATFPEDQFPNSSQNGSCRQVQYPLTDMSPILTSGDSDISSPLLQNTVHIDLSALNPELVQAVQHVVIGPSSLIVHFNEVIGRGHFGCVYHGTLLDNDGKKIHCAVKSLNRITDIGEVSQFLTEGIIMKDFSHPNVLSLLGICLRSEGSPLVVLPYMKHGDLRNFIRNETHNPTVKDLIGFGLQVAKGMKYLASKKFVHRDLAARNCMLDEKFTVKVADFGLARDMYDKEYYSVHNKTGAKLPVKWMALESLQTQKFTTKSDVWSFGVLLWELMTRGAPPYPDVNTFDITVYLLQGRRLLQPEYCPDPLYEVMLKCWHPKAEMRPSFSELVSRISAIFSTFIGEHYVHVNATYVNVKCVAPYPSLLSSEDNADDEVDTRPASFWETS

[13] = target: Hepatocyte growth factor receptor (Homo sapiens) (UniProt P08581); details: at 10 µM
[14] = target: MAP kinase-interacting serine/threonine-protein kinase 2 (Homo sapiens) (UniProt Q9HBH9); details: at 1 µM
Chain of MAP kinase-interacting serine/threonine-protein kinase 2 (Homo sapiens) (Q9HBH9 whole entry, looked up): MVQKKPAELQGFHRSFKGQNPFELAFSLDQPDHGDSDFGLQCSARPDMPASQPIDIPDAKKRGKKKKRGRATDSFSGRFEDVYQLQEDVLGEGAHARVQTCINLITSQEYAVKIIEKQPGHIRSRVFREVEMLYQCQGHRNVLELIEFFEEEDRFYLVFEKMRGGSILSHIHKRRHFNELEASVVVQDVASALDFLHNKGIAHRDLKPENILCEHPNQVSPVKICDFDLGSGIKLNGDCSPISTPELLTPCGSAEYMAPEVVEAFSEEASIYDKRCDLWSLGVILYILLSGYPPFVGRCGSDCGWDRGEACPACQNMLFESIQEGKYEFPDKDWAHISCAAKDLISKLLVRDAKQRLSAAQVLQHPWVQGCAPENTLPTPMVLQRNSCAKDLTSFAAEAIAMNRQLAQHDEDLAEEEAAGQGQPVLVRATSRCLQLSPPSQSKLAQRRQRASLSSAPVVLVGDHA

[15] = target: MAP kinase-interacting serine/threonine-protein kinase 2 (Homo sapiens) (UniProt Q9HBH9); details: at 10 µM
[16] = target: T4, Muscle, skeletal receptor tyrosine-protein kinase (Homo sapiens) (UniProt O15146); details: at 1 µM
T4 sequence (whole entry): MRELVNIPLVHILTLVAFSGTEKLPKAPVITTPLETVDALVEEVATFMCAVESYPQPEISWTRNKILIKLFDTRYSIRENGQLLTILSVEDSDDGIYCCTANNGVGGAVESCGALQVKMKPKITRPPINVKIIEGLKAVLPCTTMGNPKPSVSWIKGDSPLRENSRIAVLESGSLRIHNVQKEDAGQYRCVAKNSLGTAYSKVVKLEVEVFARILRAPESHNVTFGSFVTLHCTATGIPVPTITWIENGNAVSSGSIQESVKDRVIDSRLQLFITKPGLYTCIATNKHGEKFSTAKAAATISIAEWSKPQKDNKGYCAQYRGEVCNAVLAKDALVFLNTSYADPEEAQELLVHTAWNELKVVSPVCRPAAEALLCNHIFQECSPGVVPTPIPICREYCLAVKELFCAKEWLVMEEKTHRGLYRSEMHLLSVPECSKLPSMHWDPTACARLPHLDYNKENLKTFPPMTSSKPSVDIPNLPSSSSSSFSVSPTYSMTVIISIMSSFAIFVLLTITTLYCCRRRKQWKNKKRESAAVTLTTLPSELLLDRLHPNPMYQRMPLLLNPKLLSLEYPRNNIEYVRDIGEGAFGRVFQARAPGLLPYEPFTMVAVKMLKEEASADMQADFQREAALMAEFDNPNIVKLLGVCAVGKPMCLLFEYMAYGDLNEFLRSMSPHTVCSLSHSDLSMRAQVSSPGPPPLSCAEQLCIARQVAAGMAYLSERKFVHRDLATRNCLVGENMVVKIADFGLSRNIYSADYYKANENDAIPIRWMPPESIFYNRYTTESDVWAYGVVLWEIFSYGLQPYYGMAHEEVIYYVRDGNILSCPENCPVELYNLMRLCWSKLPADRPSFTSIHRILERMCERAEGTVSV

[17] = target: T4, Muscle, skeletal receptor tyrosine-protein kinase (Homo sapiens); details: at 10 µM
[18] = target: T5, Serine/threonine-protein kinase Nek11 (Homo sapiens) (UniProt Q8NG66); details: at 1 µM
T5 sequence (whole entry): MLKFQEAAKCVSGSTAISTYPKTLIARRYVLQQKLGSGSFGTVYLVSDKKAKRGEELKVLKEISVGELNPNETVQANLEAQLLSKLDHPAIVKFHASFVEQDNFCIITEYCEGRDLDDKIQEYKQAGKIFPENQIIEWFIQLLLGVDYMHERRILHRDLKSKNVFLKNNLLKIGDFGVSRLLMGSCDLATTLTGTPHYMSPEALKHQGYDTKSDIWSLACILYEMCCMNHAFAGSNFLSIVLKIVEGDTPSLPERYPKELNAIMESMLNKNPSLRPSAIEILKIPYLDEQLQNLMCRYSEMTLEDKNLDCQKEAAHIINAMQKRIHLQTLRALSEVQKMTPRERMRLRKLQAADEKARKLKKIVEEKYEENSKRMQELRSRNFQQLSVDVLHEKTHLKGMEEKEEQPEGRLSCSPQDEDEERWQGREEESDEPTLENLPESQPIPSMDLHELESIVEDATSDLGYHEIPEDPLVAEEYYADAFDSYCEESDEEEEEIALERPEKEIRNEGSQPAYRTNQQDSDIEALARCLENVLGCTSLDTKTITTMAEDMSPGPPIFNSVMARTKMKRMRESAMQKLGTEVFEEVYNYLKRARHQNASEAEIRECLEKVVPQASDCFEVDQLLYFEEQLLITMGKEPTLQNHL

[19] = target: T5, Serine/threonine-protein kinase Nek11 (Homo sapiens); details: at 10 µM
[20] = target: T1, Serine/threonine-protein kinase 4 (Homo sapiens); details: at 10 µM

Chain of SRSF protein kinase 3 (Homo sapiens) (Q9UPE1 whole entry): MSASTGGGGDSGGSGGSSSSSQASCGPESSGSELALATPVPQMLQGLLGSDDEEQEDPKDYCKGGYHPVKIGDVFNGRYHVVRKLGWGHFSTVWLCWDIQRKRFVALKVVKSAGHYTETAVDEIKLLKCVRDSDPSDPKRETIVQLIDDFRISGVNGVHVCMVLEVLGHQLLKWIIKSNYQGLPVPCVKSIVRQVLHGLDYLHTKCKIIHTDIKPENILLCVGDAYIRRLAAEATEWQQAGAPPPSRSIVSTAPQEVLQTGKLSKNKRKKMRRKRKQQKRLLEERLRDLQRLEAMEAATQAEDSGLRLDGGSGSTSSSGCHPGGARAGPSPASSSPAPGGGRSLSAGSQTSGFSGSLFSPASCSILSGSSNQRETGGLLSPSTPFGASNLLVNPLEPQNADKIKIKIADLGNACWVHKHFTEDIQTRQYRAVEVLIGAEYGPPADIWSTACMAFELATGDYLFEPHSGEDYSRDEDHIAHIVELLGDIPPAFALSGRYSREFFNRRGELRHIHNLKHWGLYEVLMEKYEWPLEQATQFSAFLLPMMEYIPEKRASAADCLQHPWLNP
Chain of Ribosomal protein S6 kinase alpha-4 (Homo sapiens) (O75676 whole entry, looked up): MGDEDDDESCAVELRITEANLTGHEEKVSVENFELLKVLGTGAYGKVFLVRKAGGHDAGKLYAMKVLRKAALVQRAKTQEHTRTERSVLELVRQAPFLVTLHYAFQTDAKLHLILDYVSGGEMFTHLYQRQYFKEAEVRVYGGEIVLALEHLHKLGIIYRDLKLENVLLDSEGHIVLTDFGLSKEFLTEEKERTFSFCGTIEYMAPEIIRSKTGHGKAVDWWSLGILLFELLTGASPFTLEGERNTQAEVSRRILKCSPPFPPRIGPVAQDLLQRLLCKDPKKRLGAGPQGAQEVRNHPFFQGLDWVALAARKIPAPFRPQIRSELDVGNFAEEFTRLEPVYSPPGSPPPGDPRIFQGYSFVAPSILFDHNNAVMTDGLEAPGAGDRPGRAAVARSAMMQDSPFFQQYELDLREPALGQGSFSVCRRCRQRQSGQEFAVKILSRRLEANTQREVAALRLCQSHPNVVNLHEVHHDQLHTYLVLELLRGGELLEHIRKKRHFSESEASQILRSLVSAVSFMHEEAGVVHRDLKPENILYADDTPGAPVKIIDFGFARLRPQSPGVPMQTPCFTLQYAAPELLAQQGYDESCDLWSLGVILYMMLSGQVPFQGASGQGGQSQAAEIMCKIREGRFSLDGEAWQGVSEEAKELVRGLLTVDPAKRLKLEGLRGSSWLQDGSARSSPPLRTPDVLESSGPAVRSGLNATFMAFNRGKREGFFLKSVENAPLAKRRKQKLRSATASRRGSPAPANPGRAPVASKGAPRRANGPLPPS

SMILES	residual activity [1]	residual activity [2]	residual activity [3]	residual activity [4]	residual activity [5]	residual activity [6]	residual activity [7]	residual activity [8]	residual activity [9]	residual activity [10]	residual activity [11]	residual activity [12]	residual activity [13]	residual activity [14]	residual activity [15]	residual activity [16]	residual activity [17]	residual activity [18]	residual activity [19]	residual activity [20]
O=[N+]([O-])/C=C/c1ccc2c(c1)OCO2	90%	101%	120%	93%	101%	104%	91%	77%	75%	106%	108%	111%	96%	116%	105%	127%	114%	90%	106%	
CCn1cnc2c(Nc3cccc(Cl)c3)nc(N[C@@H]3CCCC[C@@H]3N)nc21	79%	60%	95%	71%	64%		70%	78%	59%	8%	-1%		72%	97%	70%	61%	13%	68%	55%	47%
COc1ccc2c(c1)/C(=C/c1cnc[nH]1)C(=O)N2	63%	19%				16%	3%						42%		40%	80%	27%			
CC(C)[C@H](CO)Nc1nc(Nc2cccc(Cl)c2)c2ncn(C(C)C)c2n1	95%	62%	73%	17%	63%			58%	20%	26%	0%	83%	73%		98%	48%	5%	59%	38%	30%
CN[C@@H]1C[C@H]2O[C@@](C)([C@@H]1OC)n1c3ccccc3c3c4c(c5c6ccccc6n2c5c31)C(=O)NC4	1%	-1%		40%																
C[S+]([O-])c1ccc(-c2nc(-c3ccc(F)cc3)c(-c3ccncc3)[nH]2)cc1 (stereo not drawn)	102%	81%	102%	101%	111%	104%	93%	115%	102%	117%	105%	123%	68%	103%	87%	143%	95%	90%		109%
N/C(=N\[N+](=O)[O-])N/N=C\c1ccc(-c2cccc([N+](=O)[O-])c2)o1	97%	84%						98%	79%							93%	91%	73%	72%	
O=C1c2ccccc2-c2nc3nnnn3nc21	108%	108%	107%	83%	108%					124%	103%	127%	133%	100%	75%	131%	105%			110%
COc1ccc2c(c[n+](C)c3c4cc5c(cc4ccc23)OCO5)c1OC		94%	110%	66%	92%		94%	73%	73%			94%	85%		82%		95%			98%
CCc1nc(-c2ccc(OC)cc2)[nH]c1-c1ccncc1			123%	103%										105%	59%	117%	76%	62%	72%	111%
COc1cc(OC)c(/C=C2\C(=O)Nc3ccccc32)c(OC)c1	96%	94%	101%		108%	102%	91%	80%	76%	95%	93%	103%	94%	99%	96%	88%	78%	43%	61%	105%
c1cc(-c2cnn3cc(-c4ccc(OCCN5CCCCC5)cc4)cnc23)ccn1	103%	70%								33%	3%			56%	24%	18%	1%			
COC(=O)[C@@]1(O)C[C@H]2O[C@]1(C)n1c3ccccc3c3c4c(c5c6ccccc6n2c5c31)C(=O)NC4	-1%	0%	11%	2%	5%	2%	1%	14%	0%	2%	0%	6%	13%	0%	0%	18%	2%	34%	9%	1%
O=c1[nH]c2ccccc2n1C1CCN(Cc2ccc(-c3nc4cc5[nH]cnc5cc4nc3-c3ccccc3)cc2)CC1	106%	96%	112%	91%	102%	106%	80%	72%	80%	112%	51%	93%	88%	97%	67%	105%	84%	75%	88%	80%
COc1cc2ncnc(Nc3ccc(OCc4ccccc4)cc3)c2cc1OC	99%	101%	122%	89%	95%	111%	81%	70%	90%	64%	49%	87%	87%	90%	68%	118%	77%	99%	101%	104%
CC(C)(C)c1cc(C=C(C#N)C#N)cc(Br)c1O			105%		104%				100%	116%						121%	72%		109%	119%
O=C1NC(=O)c2c1c1c3ccccc3n3c1c1c2c2ccccc2n1C1CCC3O1	56%	64%	99%	96%	19%	10%	12%	80%	65%	34%	11%			97%	95%			91%	87%	-1%
O=C1Nc2ccc3ncsc3c2/C1=C/c1c[nH]cn1	20%	6%	98%	68%	1%	2%	1%	3%	0%	6%	2%	18%	4%	9%	4%	53%	11%	50%	13%	3%
